Screening data from PubChem.
Many of the other results were omitted from the sample, so hits are more common in it than they were.
JMJD2E inh: inhibitors of human JMJD2E histone demethylase; AID 2147; 230,000 compounds, 1.6% hits; Potency, µM (highest dose often 57.1 µM), for inactives: at the top dose activity change, negative = inhibition, most hits filed as inhibitors; JMJD2E catalytic domain, FDH-coupled NADH fluorescence (FDH is formaldehyde dehydrogenase);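 note: potency is the fitted concentration of half-maximal effect; 0% = wells with enzyme and -100% = buffer wells without enzyme; nearly all actives have a fitted effect of over 50% in size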
L3MBTL1 inh: inhibitors of human L3MBTL1; 230,000 compounds, 0.66% hits; AlphaScreen L3MBTL1–H3K9me1 peptide binding; Potency, µM (series often up to 57.1 µM), without a hit: at the highest dose activity, negative = inhibition, usual class: inhibitors; active = well fitted inhibition curve with a large enough effect; inconclusive = small, poorly fitted or top-dose-only effect; inactive = no such curve, though single readings can be large or run the other way; note: potency is the fitted concentration of half-maximal effect; nearly all actives have a fitted effect of over 60% in size
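Read-out is AlphaScreen signal from streptavidin donor and nickel chelate acceptor beads (10 ug/mL final each) bridging L3MBTL1 (50 nM) and biotinylated K9-monomethylated H3(1-15) peptide (75 nM), after 30 min compound exposure at room temperature.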
CtBP-E1A blk: CtBP/E1A binding inhibition; AlphaScreen GST-E1A/His-CtBP binding, 1536-well; stronger effect = lower value; activity change, % (concentration not given with the values); 340,000 compounds, 0.49% hits
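Protein mix (5X: 125 nM each GST-E1A, His-CtBP) was incubated with pinned compound 2 h at 37 deg C in dark, in 50 mM Tris pH 8.0 buffer with 300 mM NaCl. Glutathione donor and nickel acceptor beads followed; AlphaScreen signal read after 1 h.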
Six1-Eya2 inh: inhibitors of human Six1/Eya2 interaction | 360,000 compounds, 0.56% hits | AlphaScreen GST-Six1/His-Eya2 binding, biochemical; stronger effect = lower value | activity change, % (test concentration not listed) | Q15475+O00167
Target sequence (O00167 whole entry, looked up): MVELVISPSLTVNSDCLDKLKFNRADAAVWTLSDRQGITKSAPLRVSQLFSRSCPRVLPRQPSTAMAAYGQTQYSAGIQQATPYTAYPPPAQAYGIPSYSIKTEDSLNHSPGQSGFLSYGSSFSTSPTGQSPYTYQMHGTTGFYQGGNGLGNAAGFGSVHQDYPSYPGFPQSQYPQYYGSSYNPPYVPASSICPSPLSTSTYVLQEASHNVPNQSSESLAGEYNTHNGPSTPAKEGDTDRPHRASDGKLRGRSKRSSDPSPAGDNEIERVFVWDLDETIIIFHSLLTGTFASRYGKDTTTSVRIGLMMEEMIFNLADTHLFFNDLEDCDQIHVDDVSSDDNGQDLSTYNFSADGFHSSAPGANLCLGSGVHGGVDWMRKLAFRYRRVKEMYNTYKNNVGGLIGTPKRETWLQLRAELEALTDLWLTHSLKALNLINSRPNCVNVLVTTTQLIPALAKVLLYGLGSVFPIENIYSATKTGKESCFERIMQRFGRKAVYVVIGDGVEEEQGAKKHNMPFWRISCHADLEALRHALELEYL
Target sequence (Q15475 whole entry, looked up): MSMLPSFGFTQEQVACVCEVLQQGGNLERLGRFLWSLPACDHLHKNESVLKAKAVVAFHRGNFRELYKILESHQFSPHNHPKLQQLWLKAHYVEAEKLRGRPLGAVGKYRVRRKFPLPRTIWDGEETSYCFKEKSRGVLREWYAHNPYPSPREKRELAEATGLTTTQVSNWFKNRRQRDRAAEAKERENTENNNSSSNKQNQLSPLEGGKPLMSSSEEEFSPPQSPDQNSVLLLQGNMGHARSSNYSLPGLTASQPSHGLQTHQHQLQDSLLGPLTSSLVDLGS
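AlphaScreen luminescence read after one hour at 37 °C in darkness. Pin-transferred compounds met GST-Six1 and His-Eya2 protein (5X stock 250 nM/500 nM) plus glutathione donor and Ni-chelate acceptor beads (5X, 50 ug/mL).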
* hit, by the source's call; ? = inconclusive; . = no result given; [ ] = remark or other dose. Cut-off read from the data, not from the text of the source, unless noted: active = activity change below about -65%; inconclusive = mostly about -30% to -63%; inactive = weaker than that. Unless noted, % is set by controls: 0 for no effect and ±100 for the full control effect.

SMILES	JMJD2E inh	L3MBTL1 inh	CtBP-E1A blk	Six1-Eya2 inh
CCOC(=O)c1sc2nccc(OC)c2c1N=CNOC	?	8%	4	-19
COc1ccc(CCN(/C=C2\Sc3ccccc3C2=O)C(C)=O)cc1OC	32µM*	-1%	-21	-6
O=[N+]([O-])c1ccc(N/N=C/c2ccc(O)c(O)c2O)c(S(=O)(=O)N2CCOCC2)c1	7.9µM*	-25%	-19	-22
O=C(COc1ccc(F)cc1)N/N=C/c1cccc2cccnc12	.	.	-86*	?
CC(=NNC(=S)N1CC2CCC(CC2)C1)c1cccc(C)n1	.	.	-16	-88*
CC(=O)c1ccc(NC(=O)c2cccc(N3C(=O)c4ccccc4C3=O)c2)cc1	.	.	-5	7
COc1cc(OC)c([C@@H]2O[C@H](CO)[C@@H](O)[C@H](O)[C@H]2O)c(OC)c1	1%	.	.	.
COc1ccc(NCc2ccc([N+](=O)[O-])s2)c(OC)c1	10µM*	?	-24	-9
C=C(COC)C1=CCC(C(=O)OC)(C(=O)OC)[C@@H](C[N+](=O)[O-])c2ccccc21	-7%	.	.	.
COc1ccccc1C1=NN(C2=NN=C(N)Cc3ncnn32)C(O)(C(F)(F)F)C1 (stereo not drawn)	?	59%	-65*	?
Nc1cc2sc(-c3ccc(C(=O)O)cc3)nc2cc1Cl	?	12%	3	-18
Cc1cc(/C=C(\C#N)C(=O)Nc2ccccc2)c(C)n1-c1ccc2c(c1)OCO2	25µM*	-6%	1	-12
O=C1Nc2ccccc2SC1c1ccccc1 (stereo not drawn)	.	.	.	-2
Cc1cc(-c2csc(NC(=O)c3ccc(C#N)cc3)n2)c(C)n1Cc1ccccc1	?	6%	-13	2
O=C(CSc1cccc2cccnc12)OCC(=O)c1ccccc1	?	0%	-93*	-88*
CC(C)CSc1n[nH]c(=S)s1	10µM*	2%	-11	3
COc1ccc(OC)c(-c2c3cc(O)c(=O)cc-3oc3cc(O)c(O)cc23)c1	11µM*	0.79µM*	-26	?
CCCCc1nc2c(c3c1C[C@H](C)OC3)CN(C(=O)C1CC1)CC2	15%[11.4 µM]	.	.	.
Cc1cccc(C)c1NC(=O)C1(C)CN(S(C)(=O)=O)CC(=O)N1CCCn1ccnc1 (stereo not drawn)	.	.	0	15
O=C1NCC(O)=C1C=NCCCO	6%	-1%	14	6
CCCN(CC(=O)Nc1ccccc1C)C(=O)Cc1c(C)nc2ccccc2c1C	.	-21%	1	-1
Cc1ccc(-c2nn3c(C)nnc3c3ccccc23)cc1S(=O)(=O)N1CCN(CCO)CC1	?	-1%	-28	-26
O=S(=O)(Nc1nc2ccccc2nc1NCC1CCCO1)c1cccc(Cl)c1 (stereo not drawn)	?	9%	-2	4
CC(=O)N1C2(C=CC1(C)C(=O)NCc1cc(F)cc(C(F)(F)F)c1)CCCCC2 (stereo not drawn)	-11%	.	.	.
Cn1c(C(=O)O)c(CC(=O)N2CCC(Cc3ccccc3)CC2)c2ccccc21	32µM*	-9%	-8	-4
SMILES	JMJD2E inh	L3MBTL1 inh	CtBP-E1A blk	Six1-Eya2 inh
Fc1ccc(NC(=S)Nc2cccc3cnccc23)cc1	-14%	-17%	5	1
C=CC(C1=CC(=O)C(OC)=CC1=O)c1ccccc1 (stereo not drawn)	2.2µM*	.	.	.
O=C(NCc1cccc(Cl)c1)C1Cc2c(-c3ccccc3Oc3ccccc3)ccnc2O1 (stereo not drawn)	.	.	-2	-2
CC1CCCCN1S(=O)(=O)c1ccc2c(c1)CCN2C(=O)C1CC1 (stereo not drawn)	.	.	-4	2
Cc1ccc(CN2CCN(/N=C/C=C/c3ccccc3[N+](=O)[O-])CC2)cc1	?	?	-76*	?
O=C(Nc1ccc(Oc2cccnc2)cc1)c1cccc([N+](=O)[O-])c1	13%	0%	-3	-4
COc1ccc(NC(=O)c2cccc(N3C(=O)c4ccc(C(=O)Nc5ccc(OC)c(O)c5)cc4C3=O)c2)cc1O	.	.	-66*	?
O=C(CSc1cccc2cccnc12)Nc1ccccc1F	.	-2%	?	?
COC(=O)c1ccc2c(c1O)C(=O)c1ccccc1C2=O	8%	.	?	?
COc1cc([N+](=O)[O-])cc(/C=N/NC(=O)c2cc(-c3ccccc3)nc3ccccc23)c1O	22µM*	-1%	-88*	?
C[C@H](CO)N1C[C@H](C)[C@@H](CN(C)C(=O)NC2CCCCC2)Oc2c(NC(=O)C3CC3)cccc2C1=O	.	-1%	-4	-4
CCOC(=O)Cc1c(C)nc2c(C#N)c[nH]n2c1=O	?	0%	?	?
CC(C)[C@@H](CC(=O)N[C@@H]1CCCC[C@H]1C(=O)N[C@H](CC(=O)N[C@@H](CCC(=O)O)CC(=O)O)Cc1ccccc1)NC(=O)C[C@H](CO)NC(=O)[C@@H]1CNCC[C@H]1N	-16%	.	.	.
COc1cc2c3nnc(-c4ccccc4)c-3cn(Cc3ccccc3F)c2cc1OC	3.5µM*	.	-17	-2
Cc1ccc(S(=O)(=O)CCc2nnc(NC(=O)c3ccccn3)s2)cc1	11%	?	-92*	-90*
O=[N+]([O-])c1c(NCCO)cc(N2CCC3(CC2)OCCO3)c2nonc12	11%	-5%	0	3
CN(C)C(=O)CSc1cccc2cccnc12	?	-16%[11.4 µM]	-94*	-91*
S=C(Nc1ccccc1)c1nc2ccccc2s1	0%	-16%	.	-13
O=c1cc2oc3cc(O)c(O)cc3c(-c3ccccc3O)c-2cc1O	14µM*	0.79µM*	.	?
COCCCNC(=S)N/N=C/c1ccc(O)cc1	-16%	-3%	.	2
O=C1c2ccccc2NC(c2cccc(F)c2)N1Cc1ccccc1 (stereo not drawn)	.	.	3	8
CCCC(=O)NC(c1ccco1)c1cc([N+](=O)[O-])c2cccnc2c1O (stereo not drawn)	28µM*	.	.	-92*
Oc1c(Cl)c(Cl)c2ncccc2c1Cl	.	.	0	-14
CNc1ccc(Br)cc(C(=O)/C=C/c2ccc(Cl)cc2Cl)c1=O	?	-15%	0	-6
O=C(NN1C(=O)/C(=C/c2ccc(O)c([N+](=O)[O-])c2)SC1=S)c1ccccc1Cl	-4%	.	?	?
CCC(=O)NC(c1ccc(Cl)cc1Cl)c1ccc2cccnc2c1O (stereo not drawn)	.	-13%	?	-80*
NNc1ccc(Cc2ccc(Cl)cc2Cl)nn1	?	13µM*	-14	-22
CC1C=CC=CC=CC=CC=CC=CC=CC(OC2OC(C)C(O)C(N)C2O)CC2OC(O)(CC(O)CC(O)C(O)CCC(O)CC(O)CC(=O)OC(C)C(C)C1O)CC(O)C2C(=O)O (stereo not drawn)	.	.	0	-75*
Clc1cccc2c1CN(C1=NCCN1)C2	-13%	.	.	.
CC(NC(=O)C1CCN(C(=O)c2cccs2)CC1)c1ccc(S(N)(=O)=O)cc1 (stereo not drawn)	.	20%	2	1
